From PubChem BioAssay (EPA / NIEHS)
Values joined by “and” are separate entries in the source; they are usually repeats but may differ in a detail not shown here. Equal values may be shown once. More than one record can exist for a structure, and the calls need not agree. Active and inactive are the calls of the source. The calls were made as follows: active = hit-call score of the fitted dose curve at least 0.9, where 1 is the maximum; inactive = score below 0.9.

How the values were obtained:
[1] = BSK_CASM3C_SRB: Viability Assessment in the BioMAP Diversity Plus: CASM3C Assay (AID 2283050); settings: primary human coronary artery smooth muscle cells;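 also: cells exposed to compound for 24 h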
[2] = read-out: Thrombomodulin, THBD (gene 7056); assay: BSK_CASM3C_Thrombomodulin: BioMAP Diversity Plus: CASM3C Assay for Thrombomodulin Biomarker Activity (AID 2283051); settings: primary human coronary artery smooth muscle cells; actives raise or lower the signal;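 also: thrombomodulin protein level measured by ELISA 24 h after dosing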
[3] = read-out: Tissue Factor, F3 (gene 2152); assay: BSK_CASM3C_TissueFactor: BioMAP Diversity Plus: CASM3C Assay for Tissue Factor Biomarker Activity (AID 2283052); settings: primary human coronary artery smooth muscle cells; actives raise or lower the signal;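 also: cell surface tissue factor protein level read by ELISA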
[4] = read-out: Interferon-gamma inducible Protein 10 (IP10), CXCL10 (gene 3627); assay: BSK_hDFCGF_IP10: BioMAP Diversity Plus: hDFCGF Assay for Interferon-gamma inducible Protein 10 (IP10) Biomarker Activity (AID 2283053); settings: primary human foreskin fibroblasts; actives raise or lower the signal
In short: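 Chemical-treated human skin fibroblasts (primary) were sampled at 24 h for IP-10 by ELISA. Both increases and decreases relative to DMSO were scored.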

[5] = read-out: Urokinase-type plasminogen activator receptor (uPAR), PLAUR (gene 5329); assay: BSK_CASM3C_uPAR: BioMAP Diversity Plus: CASM3C Assay for Urokinase-type plasminogen activator receptor (uPAR) Biomarker Activity (AID 2283054); settings: primary human coronary artery smooth muscle cells; actives raise or lower the signal;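 also: cell-surface uPAR protein level quantified by ELISA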
[6] = read-out: Vascular cell adhesion molecule 1 (VCAM1), VCAM1 (gene 7412); assay: BSK_CASM3C_VCAM1: BioMAP Diversity Plus: CASM3C Assay for Vascular cell adhesion molecule 1 (VCAM1) Biomarker Activity (AID 2283055); settings: primary human coronary artery smooth muscle cells; actives raise or lower the signal;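 also: VCAM-1 protein level quantified by ELISA on the cells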
[7] = read-out: Collagen III, COL3A1 (gene 1281); assay: BSK_hDFCGF_CollagenIII: BioMAP Diversity Plus: hDFCGF Assay for Collagen III Biomarker Activity (AID 2283056); settings: primary human foreskin fibroblasts; actives raise or lower the signal
In short: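 Human foreskin fibroblast primary cultures sampled 24 h after dosing; Collagen III quantified by ELISA. Signal fitted bidirectionally against DMSO baseline.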

[8] = read-out: Epidermal growth factor receptor (EGFR), EGFR (gene 1956); assay: BSK_hDFCGF_EGFR: BioMAP Diversity Plus: hDFCGF Assay for Epidermal growth factor receptor (EGFR) Biomarker Activity (AID 2283057); settings: primary human foreskin fibroblasts; actives raise or lower the signal
In short: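 Cell-based multiplexed assay in primary human foreskin fibroblasts. EGFR is read by ELISA 24 h after treatment and compared with DMSO controls.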

[9] = read-out: Interleukin-8 (IL8), CXCL8 (gene 3576); assay: BSK_hDFCGF_IL8: BioMAP Diversity Plus: hDFCGF Assay for Interleukin-8 (IL8) Biomarker Activity (AID 2283058); settings: primary human foreskin fibroblasts; actives raise or lower the signal
In short: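 Primary human foreskin fibroblasts (hDFCGF system) dosed with chemical; IL-8 measured by ELISA 24 hours later. Bidirectional curve fitting relative to DMSO baseline; cytotoxicity tracked in parallel cultures by SRB total protein staining.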

[10] = BSK_hDFCGF_Proliferation: Cell Proliferation Assessment in the BioMAP Diversity Plus: hDFCGF Assay (AID 2283059); settings: primary human foreskin fibroblasts;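 also: curves fitted for both rise and fall of signal versus DMSO baseline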
In short: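 Steps: dose primary human dermal fibroblasts (foreskin); […] fix in 10% TCA; stain with 0.1% SRB; read 560 nm; fit gain or loss of signal against DMSO.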

[11] = read-out: Macrophage colony-stimulating factor (MCSF), CSF1 (gene 1435); assay: BSK_hDFCGF_MCSF: BioMAP Diversity Plus: hDFCGF Assay for Macrophage colony-stimulating factor (MCSF) Biomarker Activity (AID 2283060); settings: primary human foreskin fibroblasts; actives raise or lower the signal
In short: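 Human foreskin fibroblast primary cultures; M-CSF measured by ELISA 24 hours after chemical dosing. Bidirectional fitting relative to DMSO, with overt cytotoxicity tracked by parallel SRB total-protein staining (0.1% SRB, 10% TCA fixation, 560 nm).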

[12] = BSK_hDFCGF_SRB: Viability Assessment in the BioMAP Diversity Plus: hDFCGF Assay (AID 2283061); settings: primary human foreskin fibroblasts;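 also: cells exposed to compound for 24 h before the read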
In short: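 Human foreskin fibroblasts in 96-well plates were treated 24 h. Total protein was measured by 0.1% SRB staining after 10% TCA fixation, read at 560 nm. Data were fitted bidirectionally against DMSO.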

[13] = read-out: TIMP metallopeptidase inhibitor 1 (TIMP1), TIMP1 (gene 7076); assay: BSK_hDFCGF_TIMP1: BioMAP Diversity Plus: hDFCGF Assay for TIMP metallopeptidase inhibitor 1 (TIMP1) Biomarker Activity (AID 2283062); settings: primary human foreskin fibroblasts; actives raise or lower the signal
In short: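 Human foreskin fibroblast primary cultures dosed for 24 h; secreted/surface TIMP-1 quantified by ELISA. Bidirectional curve fitting against DMSO baseline; cytotoxicity tracked in parallel cultures by SRB total-protein staining.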

[14] = read-out: Monokine induced gamma interferon (MIG), CXCL9 (gene 4283); assay: BSK_hDFCGF_MIG: BioMAP Diversity Plus: hDFCGF Assay for Monokine induced gamma interferon (MIG) Biomarker Activity (AID 2283063); settings: primary human foreskin fibroblasts; actives raise or lower the signal
In short: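 MIG/CXCL9 measured by ELISA 24 h after dosing primary human skin fibroblasts. Activity fitted in both directions against DMSO controls. Cytotoxicity was checked in parallel cultures by SRB staining read at 560 nm.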

[15] = read-out: Matrix Metallopeptidase 1 (MMP1), MMP1 (gene 4312); assay: BSK_hDFCGF_MMP1: BioMAP Diversity Plus: hDFCGF Assay for Matrix Metallopeptidase 1 (MMP1) Biomarker Activity (AID 2283064); settings: primary human foreskin fibroblasts; actives raise or lower the signal
In short: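 Human foreskin fibroblasts exposed to chemical for 24 h; MMP1 detected by ELISA, with DMSO as baseline for bidirectional fitting.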

[16] = read-out: Vascular cell adhesion molecule 1 (VCAM1), VCAM1 (gene 7412); assay: BSK_hDFCGF_VCAM1: BioMAP Diversity Plus: hDFCGF Assay for Vascular cell adhesion molecule 1 (VCAM1) Biomarker Activity (AID 2283065); settings: primary human foreskin fibroblasts; actives raise or lower the signal;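 as to AC50: VCAM-1 protein level quantified by ELISA after 24 h chemical exposure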
In short: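 Human foreskin fibroblast primary cells dosed with chemical, VCAM-1 measured by ELISA at 24 h. Bidirectional curve fitting relative to DMSO as negative control/baseline.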

[17] = read-out: Plasminogen activator inhibitor-1 (PAI1), SERPINE1 (gene 5054); assay: BSK_hDFCGF_PAI1: BioMAP Diversity Plus: hDFCGF Assay for Plasminogen activator inhibitor-1 (PAI1) Biomarker Activity (AID 2283066); settings: primary human foreskin fibroblasts; actives raise or lower the signal
In short: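 Human skin fibroblast cultures receive chemical for 24 h before PAI-1 is measured by ELISA; signal changes are fitted bidirectionally against DMSO-treated wells.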

[18] = read-out: Intercellular Adhesion Molecule 1 (ICAM1), ICAM1 (gene 3383); assay: BSK_KF3CT_ICAM1: BioMAP Diversity Plus: KF3CT Assay for Intercellular Adhesion Molecule 1 (ICAM1) Biomarker Activity (AID 2283067); settings: primary human keratinocytes with fibroblasts; actives raise or lower the signal
In short: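 Human keratinocyte–foreskin fibroblast co-culture was treated for 24 h. Cell-surface ICAM-1 was quantified by ELISA, fitted bidirectionally relative to DMSO. Cytotoxicity was checked in parallel cultures by SRB total-protein staining.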

[19] = read-out: Interferon-gamma inducible Protein 10 (IP10), CXCL10 (gene 3627); assay: BSK_KF3CT_IP10: BioMAP Diversity Plus: KF3CT Assay for Interferon-gamma inducible Protein 10 (IP10) Biomarker Activity (AID 2283068); settings: primary human keratinocytes with fibroblasts; actives raise or lower the signal
In short: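 KF3CT co-culture (keratinocytes + foreskin fibroblasts), 24 h compound, IP-10 by ELISA; bidirectional fit vs DMSO baseline.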

[20] = BSK_KF3CT_SRB: Viability Assessment in the BioMAP Diversity Plus: KF3CT Assay (AID 2283069); settings: primary human keratinocytes with fibroblasts;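 also: read 24 h after compound addition; fitted for both signal gain and loss against DMSO baseline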
In short: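 Overt cytotoxicity is assessed as total protein by sulforhodamine B staining in parallel human skin co-cultures at 24 h after dosing. DMSO serves as negative control and baseline.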

Measured: AC50

CCCCCOC(=O)COc1cc(N2C(=O)C3=C(CCCC3)C2=O)c(F)cc1Cl
active: [4] 17.9 µM | [6] 5.55 µM | [7] 15.4 µM | [10] 22.7 µM | [11] 20 µM | [14] 4.64 µM | [16] 14 µM | [19] 31.9 µM
inactive: all other assays above

CCSC(=O)N(CC(C)C)CC(C)C
active: [8] 5.32 µM
inactive: all other assays above

N[C@@H](Cc1cc(I)c(Oc2ccc(O)c(I)c2)c(I)c1)C(=O)O
active: [10] 8.65 µM | [16] 6.76 µM
inactive: all other assays above

CCCOC(=O)NCCCN(C)C
inactive: all assays above

CCOC(=O)C(C)Oc1ccc(Oc2nc3ccc(Cl)cc3o2)cc1 (stereo not drawn)
active: [10] 13.2 µM | [15] 20 µM
not listed: [8]
inactive: all other assays above

CC(C)(c1ccc(O)cc1)c1ccc(O)cc1
active: [2] 8.47 µM | [4] 14.4 µM | [7] 6.87 µM and 25.7 µM | [10] 26.2 µM [middle of 4 runs] | [16] 8.38 µM
inactive: [1] | [2] | [3] | [4] | [5] | [6] | [7] | [8] | [9] | [11] | [12] | [13] | [14] | [15] | [16] | [17] | [18] | [19] | [20]
